Measurements reported in PubChem BioAssay.
Active and inactive are the calls of the source. Unless noted, no rule for the calls is given here.

Assays:
[1] = compound effects on lung adenocarcinoma cell viability – A549, calcein-AM fluorescence, 48 h, basal, profiling panel (AID 1162); settings: higher = more signal; also: test concentration not given here
[2] = compound effects on differentiated 3T3-L1 adipocyte viability – cell-based, 3T3-L1 adipocytes, calcein-AM fluorescence, 48 h, basal, profiling panel (AID 1163); settings: 3T3-L1 adipocytes viability, higher = more signal; also: test concentration not given here
[3] = compound effects on hepatocellular carcinoma cell viability – HepG2, calcein-AM fluorescence, 48 h, basal, profiling panel (AID 1164); settings: higher = more signal; also: test concentration not given here
[4] = compound effects on multiple myeloma cell viability – MM1S, calcein-AM fluorescence, 48 h, basal, profiling panel (AID 1165); settings: higher = more signal;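 also: viability of MM1S multiple myeloma cells under basal unstimulated conditions; test concentration not given here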
[5] = calcein-AM signal in unstimulated myeloma cells – cell-based, calcein-AM fluorescence, 48 h, PK04 Diversity Set, profiling panel (AID 1166); settings: RPMI8226 myeloma viability, higher = more signal;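 also: cells grown under basal conditions without added stimulus; test concentration not given here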
[6] = JC-1 mitochondrial signal, unstimulated HepG2 cells – cell-based, JC-1 fluorescence, 24 h, 100 nL compound, profiling panel (AID 1167); settings: HepG2 mitochondrial potential, higher = more signal; also: test concentration not given here
[7] = JC-1 mitochondrial signal, unstimulated adipocytes – cell-based, JC-1 fluorescence, 3T3-L1 adipocytes, 24 h, 100 nL compound, profiling panel (AID 1168); settings: JC-1 mitochondrial fluorescence, higher = more signal, called active from +8 up or from −8 down; also: test concentration not given here
[8] = JC-1 mitochondrial signal, unstimulated myeloma cells – cell-based, JC-1 fluorescence, RPMI8226, 24 h, 100 nL compound, profiling panel (AID 1169); settings: JC-1 mitochondrial potential fluorescence, higher = more signal; also: test concentration not given here
[9] = JC-1 mitochondrial signal, unstimulated MM1S myeloma – cell-based, JC-1 fluorescence, 24 h, 100 nL compound, profiling panel (AID 1170); settings: MM1S mitochondrial potential, higher = more signal; also: test concentration not given here
[10] = resazurin metabolic signal in A549 cells – cell-based, resazurin fluorescence, 24 h, PK04 Diversity Set, profiling panel (AID 1171); settings: A549 viability, higher = more signal, called active from +8 up or from −8 down; also: test concentration not given here
[11] = resazurin metabolic signal in HepG2 cells – cell-based, resazurin fluorescence, 24 h, PK04 Diversity Set, profiling panel (AID 1172); settings: HepG2 viability, higher = more signal; also: test concentration not given here
[12] = budding yeast growth changes without added modifier – OD600, strain BY4716, 24 h, basal condition, primary screen (AID 1173); settings: S. cerevisiae BY4716 growth, OD600, 24 h; higher = more signal, called active from +8 up or from −8 down
[13] = viability profiling in MM1S myeloma cells – cell-based, resazurin fluorescence, basal, 24 h, PK04 Diversity Set, profiling panel (AID 1174); settings: higher = more signal, called active from +8 up or from −8 down; also: test concentration not given here
[14] = target: Dihydroorotate dehydrogenase (quinone), mitochondrial (Plasmodium falciparum (isolate 3D7)) (UniProt Q08210); test: inhibition of P. falciparum DHODH – biochemical, C-terminal His tag, absorbance 600 nm, primary screen (AID 1175); settings: PfDHODH enzyme, DCIP absorbance 600 nm; higher = more signal, called active from +8 up or from −8 down;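 also: recombinant parasite enzyme with a five histidine tag at its C terminus; test concentration not given here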
Dihydroorotate dehydrogenase (quinone), mitochondrial (Plasmodium falciparum (isolate 3D7)), sequence (Q08210 whole entry, looked up): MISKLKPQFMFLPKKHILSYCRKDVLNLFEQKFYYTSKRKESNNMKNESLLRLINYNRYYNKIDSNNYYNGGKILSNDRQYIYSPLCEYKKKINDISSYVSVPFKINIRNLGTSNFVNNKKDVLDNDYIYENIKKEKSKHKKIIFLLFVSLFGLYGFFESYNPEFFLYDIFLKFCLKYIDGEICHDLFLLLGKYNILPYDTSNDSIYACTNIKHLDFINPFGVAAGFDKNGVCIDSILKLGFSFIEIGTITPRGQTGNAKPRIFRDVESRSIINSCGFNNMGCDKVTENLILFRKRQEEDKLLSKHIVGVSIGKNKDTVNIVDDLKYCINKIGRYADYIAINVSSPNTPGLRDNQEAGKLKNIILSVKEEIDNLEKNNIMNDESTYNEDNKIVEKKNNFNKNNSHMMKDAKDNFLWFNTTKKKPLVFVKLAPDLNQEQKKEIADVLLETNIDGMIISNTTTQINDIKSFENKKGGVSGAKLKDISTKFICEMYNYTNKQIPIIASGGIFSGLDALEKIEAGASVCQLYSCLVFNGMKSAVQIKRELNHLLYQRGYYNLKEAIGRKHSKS

[15] = inhibition of PAO1 biofilm formation – strain PAO1, LB-PBS medium, absorbance 600 nm, primary screen (AID 1176); also: test concentration not given here; settings: P. aeruginosa PAO1 growth/biofilm, A600, 12 h; higher = more signal
[16] = growth modulation of vineyard yeast isolate – strain RM11-1a, OD600, basal, 24 h, primary screen (AID 1177);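 also: cultures grown under basal conditions with no added stressor; test concentration not given here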; settings: S. cerevisiae RM11-1a growth, OD600, 24 h; higher = more signal, called active from +8 up or from −8 down
[17] = growth of efflux-deficient E. coli DRC39 – strain DRC39, OD650, 24 h, E. coli filamentation inducers, primary screen (AID 1178);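 also: growth measured as culture turbidity by optical density at 650 nm; test concentration not given here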; settings: E. coli DRC39 acrAB, higher = more signal, called active from +8 up or from −8 down
[18] = growth of efflux-deficient E. coli DRC39 – strain DRC39, OD650, 48 h, E. coli filamentation inducers, primary screen (AID 1179);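 also: screen aims at cell division blockers that make cells filament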; settings: E. coli DRC39 delta-acrAB growth, higher = more signal, called active from +8 up or from −8 down
[19] = viability profiling in RPMI8226 myeloma cells – cell-based, resazurin fluorescence, basal, 24 h, PK04 Diversity Set, profiling panel (AID 1180); settings: higher = more signal;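 also: RPMI8826 multiple myeloma cell line at 5000 cells per well; test concentration not given here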
[20] = target: E3 ubiquitin-protein ligase XIAP (Homo sapiens) (UniProt P98170); test: small molecules binding XIAP protein – biophysical, small-molecule microarray, fluorescence 635 nm, primary screen (AID 1181); settings: higher = more signal;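 also: score merges 667 nm emission and signal to noise over triplicate slides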
E3 ubiquitin-protein ligase XIAP (Homo sapiens), sequence (P98170 whole entry, looked up): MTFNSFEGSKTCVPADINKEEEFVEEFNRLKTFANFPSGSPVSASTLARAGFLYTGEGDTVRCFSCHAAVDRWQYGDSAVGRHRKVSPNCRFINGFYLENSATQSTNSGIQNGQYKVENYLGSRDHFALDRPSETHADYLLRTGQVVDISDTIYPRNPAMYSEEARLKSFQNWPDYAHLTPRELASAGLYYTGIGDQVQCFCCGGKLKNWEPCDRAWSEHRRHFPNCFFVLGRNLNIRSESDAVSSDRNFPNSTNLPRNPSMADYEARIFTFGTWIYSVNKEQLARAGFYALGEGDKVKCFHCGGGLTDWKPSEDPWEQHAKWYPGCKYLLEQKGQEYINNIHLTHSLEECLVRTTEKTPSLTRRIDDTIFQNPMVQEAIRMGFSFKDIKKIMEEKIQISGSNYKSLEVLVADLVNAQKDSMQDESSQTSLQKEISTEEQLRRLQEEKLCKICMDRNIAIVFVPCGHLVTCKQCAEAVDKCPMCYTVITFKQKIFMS

Structure (SMILES)	z-score [1]	z-score [2]	z-score [3]	z-score [4]	z-score [5]	z-score [6]	z-score [7]	z-score [8]	z-score [9]	z-score [10]	z-score [11]	z-score [12]	z-score [13]	composite z-score [14]	z-score [15]	z-score [16]	z-score [17]	z-score [18]	z-score [19]	composite z-score [20]
C=C(CCCC)C(=O)CC[C@@H](OC(=O)c1ccccc1-c1ccccc1C(=O)O)c1ccc(CO)o1	-0.64	0.498	0.102	0.227	-0.91	-1.24	-0.26 (inactive)	0.479	-0.0259	-0.476 (inactive)	0.0232	-0.712 (inactive)	0.225 (inactive)	-2.93 (inactive)	1.32 (inactive)	-0.279 (inactive)	-0.079 (inactive)	-0.218 (inactive)	-0.0459	0.0842
CO[C@H]1O[C@H](CO)[C@@H](OC(=O)Nc2cccc(F)c2)[C@H](OC(=O)Nc2ccccc2-c2ccccc2)[C@@H]1OC(=O)Nc1ccccc1-c1ccccc1	-2.35	0.63	-1.85	-2.28	-2.37	-0.27	0.827 (inactive)	-0.877	-1.38	-2.79 (inactive)	-1.71	0.664 (inactive)	-2.52 (inactive)	-0.59 (inactive)	1.39 (inactive)	2.42 (inactive)	-0.798 (inactive)	0.689 (inactive)	-1.78	0.117
Cc1ccc(F)cc1S(=O)(=O)N[C@@H]1CCN(Cc2ccc(C(F)(F)F)cc2)C1	-0.455	-1.68	-1.82	-2.4	-2.09	-3.18	-0.332 (inactive)	-0.615	-1.75	-0.196 (inactive)	-0.29	-10.8 (active)	-0.529 (inactive)	-0.315 (inactive)	-0.553 (inactive)	0.338 (inactive)	0.0136 (inactive)	-1.2 (inactive)	-0.979	-0.177
Cc1ccc(S[C@]2(C(=O)NCc3ccccc3)CC(=O)N(Cc3cc(C(F)(F)F)cc(C(F)(F)F)c3)[C@@H]2c2ccc(CO)cc2)cc1	-0.549	0.774	0.224	-0.125	-1.17	-0.271	-0.525 (inactive)	1.13	-0.476	0.7 (inactive)	-0.417	-0.248 (inactive)	0.133 (inactive)	1.01 (inactive)	0.711 (inactive)	1.43 (inactive)	-0.244 (inactive)	-0.532 (inactive)	0.14	-0.228
COCCCNC(=O)[C@]1(Cc2ccccc2N=[N+]=[N-])N=C(c2ccc(OCCCO)cc2)O[C@@H]1c1ccccc1CN=[N+]=[N-]	-1.02	1.63	-1.77	-2.98	-4.11	1.46	-0.683 (inactive)	-1.2	-0.495	-1.2 (inactive)	-0.412	0.0634 (inactive)	-2.16 (inactive)	0.0785 (inactive)	1.83 (inactive)	-0.22 (inactive)	2.79 (inactive)	0.499 (inactive)	-2.01	0.283
[N-]=[N+]=NCc1ccccc1C[C@]1(C(N)=O)N=C(c2ccc(OCCCO)cc2)O[C@H]1c1ccccc1N=[N+]=[N-]	-0.169	0.0873	-0.153	-2.05	-1.55	-0.727	-1.38 (inactive)	-1.04	-0.649	-0.38 (inactive)	0.776	0.603 (inactive)	-1.2 (inactive)	1.56 (inactive)	1.54 (inactive)	2.09 (inactive)	0.616 (inactive)	0.116 (inactive)	-1.24	-0.0444
COC(=O)[C@@]1(Cc2ccc(OC)cc2)[C@H]2c3cc(C(=O)N(C)C)n(CCSCCO)c3C[C@H]2CN1C(=O)c1ccccc1	-0.46	-0.774	0.595	-2.12	-0.254	1.47	-0.358 (inactive)	0.179	-1.07	-0.494 (inactive)	0.123	0.32 (inactive)	-0.415 (inactive)	-0.669 (inactive)	0.852 (inactive)	-0.459 (inactive)	0.219 (inactive)	-0.143 (inactive)	-0.409	-0.0062
COc1ccc([Si](C)(C)[C@@H]2[C@@H](CCO)O[C@]3(C(=O)N(Cc4ccc(N5C(=O)c6cccc7cccc5c67)cc4)c4ccccc43)[C@H]2C)cc1	-0.35	-0.903	-3.63	-1.6	-4.12	0.00779	1.89 (inactive)	-1.11	-1.15	-1.43 (inactive)	-0.454	0.338 (inactive)	-0.898 (inactive)	-0.774 (inactive)	1.51 (inactive)	3.87 (inactive)	1.68 (inactive)	1.19 (inactive)	-4.48	0.0623
CN(C)CCCCCCNC(=O)[C@@H]1C[C@@H]2C(=O)N[C@@H](Cc3ccccc3)C(=O)N2[C@@H]1c1cccc(OCCO)c1	-0.778	0.559	-0.857	0.802	-0.555	-1.02	-0.822 (inactive)	0.0287	0.316	-0.115 (inactive)	-0.272	-0.117 (inactive)	-0.826 (inactive)	-0.562 (inactive)	-0.695 (inactive)	-0.704 (inactive)	0.25 (inactive)	0.0332 (inactive)	-0.592	0.564
COCCOC(=O)N1C(=O)[C@@]2(c3cc(C#CC4(O)CCCCCC4)ccc31)[C@H](c1ccc(O)cc1)N1[C@H](c3ccccc3)[C@H](c3ccccc3)OC(=O)[C@H]1[C@@H]2C(=O)N1CCc2cc(OC)c(OC)cc2C1	-0.742	0.0633	-0.592	-0.435	-0.165	-0.206	-0.947 (inactive)	0.83	-0.494	1.65 (inactive)	2.14	-0.169 (inactive)	0.493 (inactive)	-0.102 (inactive)	-0.0242 (inactive)	-0.592 (inactive)	0.351 (inactive)	-0.8 (inactive)	0.0494	-0.313
O=C(NCC(O)CO)[C@@]1(Cc2ccccc2)N=C(c2ccc(OCCCO)cc2)O[C@H]1c1ccccc1 (stereo not given in full)	-0.125	1.2	-0.266	-1.93	-0.0748	0.4	0.366 (inactive)	-0.392	-0.223	0.564 (inactive)	0.531	-2.2 (inactive)	0.583 (inactive)	-0.507 (inactive)	0.41 (inactive)	-0.547 (inactive)	2.7 (inactive)	0.249 (inactive)	0.391	0.221
O=C(CS)NCCCCCCNC(=O)[C@H]1C[C@H]2C(=O)N3CCC[C@H]3C(=O)N2[C@H]1c1ccc(O)cc1	-0.683	0.646	0.0725	-0.213	1.07	-1.12	-0.0423 (inactive)	-0.0782	-0.419	0.985 (inactive)	0.301	0.152 (inactive)	-0.868 (inactive)	-0.504 (inactive)	0.0499 (inactive)	-0.458 (inactive)	-0.144 (inactive)	-0.516 (inactive)	-0.563	0.115
COc1ccc([Si](C)(C)[C@@H]2[C@@H](CCO)O[C@]3(C(=O)N(Cc4ccccc4)c4ccc(N(C=O)c5ccccc5)cc43)[C@H]2C)cc1	-0.77	-0.895	-1.13	-1.54	-3.38	0.00444	-0.435 (inactive)	-0.858	-1.56	-2.31 (inactive)	-0.131	1.59 (inactive)	-1.54 (inactive)	0.186 (inactive)	3.19 (inactive)	5.4 (inactive)	1.23 (inactive)	0.843 (inactive)	-1.6	0.0031
Cc1ccc(S[C@]2(C(=O)NCCCN(C)C)CC(=O)N(Cc3ccccc3)[C@@H]2c2ccc(CO)cc2)cc1	0.931	-0.084	-0.569	-0.569	-1.12	0.816	-0.946 (inactive)	-0.718	0.706	0.516 (inactive)	-0.519	-0.686 (inactive)	0.833 (inactive)	-0.336 (inactive)	0.317 (inactive)	-0.358 (inactive)	-0.194 (inactive)	-0.435 (inactive)	0.63	-0.185
O=C1OCCC/C=C\[C@H]2OC34C=CCN(Cn5nnc6ccccc65)C(=O)[C@H]3N(CCCO)C(=O)[C@@H]4C12 (stereo not given in full)	-0.745	0.737	-0.395	1.25	-0.284	-0.313	1.16 (inactive)	-0.0773	-0.73	0.651 (inactive)	0.558	0.351 (inactive)	0.42 (inactive)	-0.0502 (inactive)	0.77 (inactive)	-0.44 (inactive)	0.339 (inactive)	0.0024 (inactive)	0.702	0.301
C=CCC(OC(C)=O)[C@@H]1[C@@H](N(Cc2ccc(-c3ccccc3)cc2)C(=O)c2ccc(C)cc2)c2cc(OCCCO)ccc2N1C(=O)Cc1ccc(OC)cc1 (stereo not given in full)	0.837	0.705	2.23	0.711	0.815	4.08	-0.172 (inactive)	0.768	-0.496	0.267 (inactive)	0.989	-0.397 (inactive)	1.02 (inactive)	-1.17 (inactive)	-0.312 (inactive)	-1.65 (inactive)	-0.104 (inactive)	0.393 (inactive)	0.72	-0.165
C=C(COC)/C(=C/C[C@H](OC(C)=O)c1ccccc1OCCO)c1cnc2ccccc2c1	0.406	-0.309	-0.738	-2.08	-1.32	1.4	-1.34 (inactive)	-0.439	-0.62	-0.0424 (inactive)	-0.192	1.36 (inactive)	-0.885 (inactive)	-2.14 (inactive)	1.57 (inactive)	1.19 (inactive)	-0.447 (inactive)	-0.334 (inactive)	-0.784	-0.173
C=CCN1C(=O)[C@@]2(O[C@@H](CCO)[C@H]([Si](C)(C)c3ccc(OC)cc3)[C@H]2C)c2cc(N3C(=O)COc4ccccc43)ccc21	-3.41	-0.967	-4.72	-2.74	-4.33	-2.17	2.78 (inactive)	-1.01	-2.24	-5.02 (inactive)	-6.28	0.445 (inactive)	-8.85 (active)	0.428 (inactive)	-0.258 (inactive)	3.31 (inactive)	1.09 (inactive)	0.338 (inactive)	-6.27	-0.031
